Holding throughout (assay type): functional
Experiment [1] has as its target Solute carrier family 2, facilitated glucose transporter member 1 (Homo sapiens) (UniProt P11166). Kind of experiment: ST_JUDE_LEISH: Cytotoxicity at 2uM final concentration against transgenic Leishmania Mexicana promastigotes LmGLUT1 that are glucose transport deficient and complemented with the human glucose transporter GLUT1. Activity is measured by DNA content using SYBR green in vitro.

In experiment [2] the target is Hexose transporter 1 (Plasmodium falciparum) (UniProt O97467). In words: ST_JUDE_LEISH: Cytotoxicity at 2uM final concentration against transgenic Leishmania Mexicana promastigotes LmPfHT that are glucose transport deficient and complemented with the Plasmodium falciparum hexose transporter. Activity is measured by DNA content using SYBR green in vitro.
The target of experiment [3] is Glucose transporter (Leishmania mexicana) (UniProt O61059). In words: ST_JUDE_LEISH: Cytotoxicity at 2uM final concentration against transgenic Leishmania Mexicana promastigotes LmGT2 that are glucose transport deficient and complemented with the L. Mexicana glucose transporter 2. Activity is measured by DNA content using SYBR green in vitro.

Solute carrier family 2, facilitated glucose transporter member 1 (Homo sapiens), sequence (P11166 whole entry): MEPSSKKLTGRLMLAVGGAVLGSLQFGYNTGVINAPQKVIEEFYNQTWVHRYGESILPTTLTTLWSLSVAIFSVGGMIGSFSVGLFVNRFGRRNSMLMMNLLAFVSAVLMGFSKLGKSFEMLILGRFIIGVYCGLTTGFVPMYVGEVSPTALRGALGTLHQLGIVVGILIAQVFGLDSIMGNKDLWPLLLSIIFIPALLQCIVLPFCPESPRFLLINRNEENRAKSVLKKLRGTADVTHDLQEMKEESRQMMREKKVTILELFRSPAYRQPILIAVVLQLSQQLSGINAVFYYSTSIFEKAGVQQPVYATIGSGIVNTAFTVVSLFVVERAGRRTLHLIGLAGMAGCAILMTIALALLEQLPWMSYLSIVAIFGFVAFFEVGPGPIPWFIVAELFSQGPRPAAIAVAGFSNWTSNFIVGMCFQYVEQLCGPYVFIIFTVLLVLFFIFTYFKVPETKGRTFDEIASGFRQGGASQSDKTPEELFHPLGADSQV

`Cc1cccc2nc(-c3cccc(-c4ccc(NC(=O)c5ccc(=O)[nH]n5)cc4)c3)[nH]c12`: the inhibition turned out to be 3.76% in experiment [1], 3.2% in experiment [2] and 1.44% in experiment [3].

`CCCCc1ccc(-c2c(N)nc(N)nc2CC)cc1`: the inhibition in experiment [1] turned out to be 11.5%; in experiment [2] it was 9.06%; in experiment [3], 8.51%.

As for `Nc1ccc(-c2ccc(NC(=O)Nc3cc(C(F)(F)F)ccc3F)cc2)cn1`, the inhibition was 7.37% in experiment [1], 4.54% in experiment [2] and 2.2% in experiment [3].

In the case of `CN(C(=O)C(C)(C)Oc1ccc(Cl)cc1)C1CCN(CCCCCNC(=O)/C=C/c2ccc(Cl)c(Cl)c2)CC1`, the inhibition in experiment [1] worked out at 1.85%; in experiment [2], 2.76%; in experiment [3] it was 0.52%.

Turning to `CN1CCC(NCc2cccc(-c3ccc(S(=O)(=O)NCCN4CCCC4)c(F)c3)c2)CC1`, the inhibition in experiment [1] is -1.49%; in experiment [2] it was -0.62%; in experiment [3] it was -0.34%.

In the case of `NC(=O)C1Cc2ccccc2CN1CC(=O)Nc1ccccc1Sc1ccccc1` (configuration not stated), the inhibition in experiment [1] stood at 2.73%; in experiment [2], 2.07%; in experiment [3], 2.18%.

Turning to `CCCCN1CCCC[C@H]1[C@@H](O)c1ccnc2ccc(OCC)cc12`, the results for the inhibition in experiment [1], in experiment [2] and in experiment [3] were 2.63%, 3.12% and 3.68%, respectively.

Turning to `COc1ccc(-c2cccc(NC(=O)c3cccc(C#N)c3)c2)cc1CN(C)CCN(C)C`, the inhibition in experiment [1] is 1.23%; in experiment [2], 1.39%; in experiment [3], 0.48%.

For `O=C(C=Cc1ccc(Cl)c(Cl)c1)NCCCCCN1CCCC(CCCNC(=O)c2ccc3c(c2)OCO3)C1` (configuration not stated), the inhibition is 2.29% in experiment [1], 0.94% in experiment [2] and -0.94% in experiment [3].

For `CC(=O)CC(=O)N1CCN(c2ccccc2)CC1`, the inhibition was -0.36% in experiment [1], -0.81% in experiment [2] and -0.35% in experiment [3].

As for `CC(C)CCN1CCC(Oc2ccc(NC(=O)c3ccsc3)cc2Cl)CC1`, the inhibition in experiment [1] was -0.7%; in experiment [2], 1.67%; in experiment [3] it was 1.45%.

For `COc1ccc(C=NN=c2cc(C)[nH]c3ccc(C)cc23)c2ccccc12`, the inhibition in experiment [1] was 0.11%; in experiment [2], 1.75%; in experiment [3], -1.89%.

With `COc1ccc2nccc([C@@H](O)CN3CCC(NC(=O)c4ccc5nc(-n6cccc6)sc5c4)CC3)c2c1`, the inhibition in experiment [1] was 6.02%; in experiment [2], 5.93%; in experiment [3], 4.22%.

As for `N=C(N)Nc1nccc(NCc2ccccc2)n1`, the inhibition in experiment [1] is -2.64%; in experiment [2], -0.68%; in experiment [3] it was -0.48%.

Consider `COc1cc2c(cc1OCCN1CCC(N)CC1)N(C(=O)/C=C/c1ccccc1Cl)CC2`, for which the inhibition in experiment [1] worked out at 11.3%; in experiment [2], 10.8%; in experiment [3] it was 12.8%.

As for `CC[C@H](C)CNC(=O)c1cncc(-c2ccc(CN(C)C3CCN(C)CC3)cc2)c1`, the inhibition in experiment [1] came out at 3.57%; in experiment [2] it was 3.62%; in experiment [3], 5.08%.

As to `CCCCCN1CCC(NS(=O)(=O)c2ccc(C(=O)Nc3cccc(C(F)(F)F)c3)cc2)C1` (configuration not stated), the inhibition amounted to 8.42% in experiment [1], 2.22% in experiment [2] and 2.26% in experiment [3].

With `CC12CCC(CN(CC(O)Cn3c4ccccc4c4cc(I)ccc43)C1)C2(C)C` (configuration not stated), the results for the inhibition in experiment [1], in experiment [2] and in experiment [3] were 2.02%, 2.5% and 0.07%, respectively.

With `CN1CCC(C(=O)N(Cc2ccc(-c3ccc(CNCCc4ccc(S(C)(=O)=O)cc4)cn3)cc2)C2CCN(Cc3ccccc3)CC2)CC1`, the inhibition in experiment [1] is 3.07%; in experiment [2] it was 2.62%; in experiment [3] it was 5.75%.

As to `CN(C)CCCc1cc(NC(=O)Nc2cccc(Cl)c2Cl)ccc1I`, the values for the inhibition in experiment [1], in experiment [2] and in experiment [3] were 1.65%, 5.95% and 3.83%, respectively.

Take `O=C(NNC(=O)c1ccc(CCN2CCC(c3nc(COCC(F)(F)F)c(-c4ccc(F)cc4)o3)CC2)cc1)Nc1ccc(Oc2ccccc2)cc1`: the inhibition in experiment [1] is -0.99%; in experiment [2], -0.56%; in experiment [3], -0.09%.

Turning to `Nc1nc(Nc2ccc(Cl)cc2)nc2ccccc12`, the figures for the inhibition in experiment [1], in experiment [2] and in experiment [3] were 14%, 12.4% and 6.83%, respectively.

For the compound `O=C(Nc1ccc(CCNCc2ccccc2)cc1)Nc1ccc(OC(F)(F)F)cc1`, the inhibition was -1.69% in experiment [1], -0.14% in experiment [2] and 0.49% in experiment [3].

For the compound `Cc1ccccc1N1CCN(c2ccc(C(=O)NC(C)C)cn2)CC1`, the inhibition in experiment [1] was 0.52%; in experiment [2], -0.59%; in experiment [3] it was -1.79%.

Turning to `c1ccc(-c2n[nH]cc2Nc2ccnc3ccccc23)nc1`, the inhibition in experiment [1] worked out at 5.35%; in experiment [2], 3.76%; in experiment [3] it was 3.97%.

Take `COc1ccc(Br)cc1/C=C/C(=O)Nc1ccc2c(c1)CCCN(C)C2`: the figures for the inhibition in experiment [1], in experiment [2] and in experiment [3] were 0.84%, 3.78% and 3.56%, respectively.

Turning to `COc1ccc(-c2ccccc2OCCCNc2nc(NCCc3ccc(O)cc3)nc(N3CCNCC3)n2)cc1`, the inhibition in experiment [1] came to 1.12%; in experiment [2] it was 3.49%; in experiment [3], 2.75%.

`CCCCc1cc(NCc2ccncc2)nc(Nc2cccc(OC)c2)n1`: the inhibition in experiment [1] came to 21.4%; in experiment [2] it was 10.9%; in experiment [3], 3.45%.

In the case of `O=C(Nc1cccc(Cl)c1)c1cnc(N2CCN(c3ccncc3)CC2)c(Cl)c1`, the inhibition was 23.4% in experiment [1], 42% in experiment [2] and 12.7% in experiment [3].

For `Cc1cc(NC(=O)c2ccco2)ccc1OC1CCN(Cc2ccc(F)cc2)CC1`, the inhibition in experiment [1] was 4.89%; in experiment [2], 3.02%; in experiment [3] it was 1.98%.

On to `COc1ccc2nc(C)cc(N/N=C/C=C/c3ccccc3)c2c1`, for which the inhibition in experiment [1] came to 5.48%; in experiment [2], 7.46%; in experiment [3] it was 3.79%.

On to `CCOc1ccc(C(C)NC(=O)C2COc3ccccc3O2)cc1OCC` (configuration not stated), for which the inhibition is 2.23% in experiment [1], 1.59% in experiment [2] and 2.93% in experiment [3].

For the compound `CCCCCCCCCN(CCC)C(=O)[C@@H]1OC(C(=O)OC(c2ccccc2)c2ccccc2)=C[C@H](NC(=O)OC(C)(C)C)[C@H]1NC(C)=O`, the figures for the inhibition in experiment [1], in experiment [2] and in experiment [3] were 2.98%, 2.98% and 1.47%, respectively.

`COc1ccc2c(c1)[nH]c1c(C=Cc3ccccc3)nccc12`: the inhibition in experiment [1] worked out at 6.16%; in experiment [2] it was 5.09%; in experiment [3] it was 3.77%.

Source of the values: ChEMBL document CHEMBL3433997, “St. Jude Leishmania screening dataset” (2016).
